According to the supplement of paper PMC12350171:
Counter-ions that a name gives are not always drawn. Unmarked numbers belong to inactive results.

Assays:
Conditions in all cases: 20 µM
[1] = system: Haemophilus parainfluenzae; assay: growth AUC normalised to DMSO control (fraction of control); higher = less growth inhibition, active = hit call of the paper
How it was run: (§1)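 Pathogens were passaged twice under anaerobic conditions, then inoculated into pre-reduced mGAM plates at a starting OD578 of 0.01, with compound at 20 μM and 1% DMSO, and sealed with breathable membranes. For Haemophilus parainfluenzae, the medium was supplemented with hemin and NAD. OD578 was read every hour for 24 h in three biological replicates. Growth-curve AUC was calculated by the trapezoidal rule up to the exponential-to-stationary transition and normalised to DMSO controls on the same plate.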

[2] = system: Salmonella enterica typhimurium; assay: as above
How it was run: as §1

[3] = system: Shigella flexneri; assay: as above
How it was run: as §1

[4] = system: Vibrio cholerae; assay: as above
How it was run: as §1

[5] = system: Yersinia pseudotuberculosis; assay: as above
How it was run: as §1

[6] = system: P. vulgatus RND KO; assay: growth AUC normalised to DMSO control (median) (fraction of control); higher = less growth inhibition, active = hit call of the paper
How it was run: (§2)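 Anaerobic growth was tracked hourly at OD578 for 24 h in 96-well plates of mGAM seeded at OD578 0.01 with each approved-drug library compound at 20 μM and 1% DMSO. Strains had first been passaged twice overnight without oxygen. Three biological replicates were run. The reported median is the area under the curve, calculated by the trapezoidal rule on curves truncated at entry into stationary phase and normalised to vehicle wells on the same plate.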

[7] = system: P. vulgatus WT; assay: as above
How it was run: as §2

[8] = system: S. enterica typhimurium WT; assay: as above
How it was run: as §2

[9] = system: S. enterica typhimurium tolC KO; assay: as above
How it was run: as §2
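For growth AUC normalised to DMSO control (median) in this document: active when median AUC fell below 0.1.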

SMILES | growth AUC normalised to DMSO control [1] | growth AUC normalised to DMSO control [2] | growth AUC normalised to DMSO control [3] | growth AUC normalised to DMSO control [4] | growth AUC normalised to DMSO control [5] | growth AUC normalised to DMSO control [6] | growth AUC normalised to DMSO control [7] | growth AUC normalised to DMSO control [8] | growth AUC normalised to DMSO control [9]
C#C[C@]1(O)CC[C@H]2[C@@H]3CCC4=CC(=O)CC[C@]4(C)[C@H]3CC[C@@]21C [Ethisterone] | 1.02 | 1.01 | 1.02 | 1.02 | 1 | 1.05 | 1.04 | 1.02 | 0.998
CCC1(c2ccc(N)cc2)CCC(=O)NC1=O (stereo not given) [Glutethimide, para-amino] | 1.04 | 1.01 | 1 | 1.04 | 0.988 | 1.02 | 1.04 | 1.02 | 0.993
C=CCC1(CC(C)C)C(=O)NC(=O)NC1=O [Butalbital] | 0.978 | 1 | 0.999 | 1.02 | 1 | 0.99 | 0.998 | 0.992 | 1.01
c1ccc2c(c1)OCC(C1=NCCN1)O2 (stereo not given) [Idazoxan hydrochloride] | 1.01 | 1.02 | 1.02 | 1.02 | 0.982 | 0.997 | 0.98 | 0.999 | 0.998
COc1ccc(OC)c(C(O)C(C)N)c1 (stereo not given) [Methoxamine hydrochloride] | 1 | 1.01 | 0.984 | 1.01 | 0.991 | 0.987 | 0.0385 (active) | 1.01 | 0.999
